# Article PMC11006913
# Changes are numbered by the printed parent chain.
# What was measured:
# Assay in all cases: PBM; 200 nM protein, PBS
# Conditions in all cases: dsDNA, one strand shown
# HOXA2 [1] = molecular target: HOXA2 (Homo sapiens, UniProt O43364 129-215, R185T)
# HOXA2 [2] = molecular target: HOXA2 (Homo sapiens, UniProt O43364 129-215, R185K)
# HOXA2 [3] = molecular target: HOXA2 (Homo sapiens, UniProt O43364 129-215, Y150S)
# HOXA2 [4] = molecular target: HOXA2 (Homo sapiens, UniProt O43364 129-215)
# VAX1 [5] = molecular target: VAX1 (Homo sapiens, UniProt Q5SQQ9 86-172)
# VAX1 [6] = molecular target: VAX1 (Homo sapiens, UniProt Q5SQQ9 86-172, T142I)
# VAX1 [7] = molecular target: VAX1 (Homo sapiens, UniProt Q5SQQ9 86-172, K157R)
# NKX3-2 [8] = molecular target: NKX3-2 (Homo sapiens, UniProt P78367 192-278, P234S)
# NKX3-2 [9] = molecular target: NKX3-2 (Homo sapiens, UniProt P78367 192-278)
# HOXB9 [10] = molecular target: HOXB9 (Homo sapiens, UniProt P17482 171-250)
# MSX2 [11] = molecular target: MSX2 (Homo sapiens, UniProt P35548 130-214)
# HOXB9 [12] = molecular target: HOXB9 (Homo sapiens, UniProt P17482 171-250, R186Q)
# MSX2 [13] = molecular target: MSX2 (Homo sapiens, UniProt P35548 130-214, F161Y)
# HOXA4 = HOXA4 (Homo sapiens, UniProt Q00056 201-287, R217L)
# NKX2-6 [14] = molecular target: T1, NKX2-6 (Homo sapiens, UniProt A6NCS4 118-204)
# T1 sequence: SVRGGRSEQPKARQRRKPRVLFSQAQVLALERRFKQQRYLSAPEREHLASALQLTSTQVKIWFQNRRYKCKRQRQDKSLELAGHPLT
# NKX2-6 [15] = molecular target: T2, NKX2-6 (Homo sapiens, UniProt A6NCS4 118-204, F151L)
# T2 sequence: T1 sequence with F34L
# HOXD13 [16] = molecular target: HOXD13 (Homo sapiens, UniProt P35453 263-343)
# HOXD13 [17] = molecular target: HOXD13 (Homo sapiens, UniProt P35453 263-343, T313A)
# Chain of HOXD13 (Homo sapiens, UniProt P35453 263-343, T313A) (P35453 263-343 T313A): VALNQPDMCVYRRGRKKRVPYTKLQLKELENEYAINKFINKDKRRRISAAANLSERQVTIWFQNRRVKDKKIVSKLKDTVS
# Chain of HOXA2 (Homo sapiens, UniProt O43364 129-215, Y150S) (O43364 129-215 Y150S): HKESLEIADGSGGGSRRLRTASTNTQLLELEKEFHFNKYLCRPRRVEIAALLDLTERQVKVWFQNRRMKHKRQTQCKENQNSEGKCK
# Chain of HOXB9 (Homo sapiens, UniProt P17482 171-250, R186Q) (P17482 171-250 R186Q): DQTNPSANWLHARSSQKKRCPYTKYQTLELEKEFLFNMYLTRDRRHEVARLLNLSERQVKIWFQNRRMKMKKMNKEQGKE
# Chain of HOXA2 (Homo sapiens, UniProt O43364 129-215, R185T) (O43364 129-215 R185T): as the sequence (O43364 129-215 Y150S) above, with S22Y, R57T counted along it
# Chain of HOXA2 (Homo sapiens, UniProt O43364 129-215) (O43364 129-215): as the sequence (O43364 129-215 Y150S) above, with S22Y counted along it
# Chain of HOXA2 (Homo sapiens, UniProt O43364 129-215, R185K) (O43364 129-215 R185K): as the sequence (O43364 129-215 Y150S) above, with S22Y, R57K counted along it
# Chain of HOXB9 (Homo sapiens, UniProt P17482 171-250) (P17482 171-250): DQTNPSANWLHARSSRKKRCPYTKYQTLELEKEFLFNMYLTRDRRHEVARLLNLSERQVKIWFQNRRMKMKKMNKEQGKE
# Chain of VAX1 (Homo sapiens, UniProt Q5SQQ9 86-172, T142I) (Q5SQQ9 86-172 T142I): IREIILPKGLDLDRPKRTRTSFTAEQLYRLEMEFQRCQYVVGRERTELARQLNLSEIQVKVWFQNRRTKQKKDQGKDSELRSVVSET
# Chain of VAX1 (Homo sapiens, UniProt Q5SQQ9 86-172) (Q5SQQ9 86-172): as the sequence (Q5SQQ9 86-172 T142I) above, with I57T counted along it
# Chain of VAX1 (Homo sapiens, UniProt Q5SQQ9 86-172, K157R) (Q5SQQ9 86-172 K157R): as the sequence (Q5SQQ9 86-172 T142I) above, with I57T, K72R counted along it
# Chain of MSX2 (Homo sapiens, UniProt P35548 130-214) (P35548 130-214): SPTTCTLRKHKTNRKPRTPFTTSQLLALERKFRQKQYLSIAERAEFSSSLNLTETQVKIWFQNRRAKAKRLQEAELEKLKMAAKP
# Chain of NKX3-2 (Homo sapiens, UniProt P78367 192-278) (P78367 192-278): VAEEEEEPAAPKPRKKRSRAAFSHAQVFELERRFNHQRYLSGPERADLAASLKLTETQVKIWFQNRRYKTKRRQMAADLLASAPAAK
# Chain of MSX2 (Homo sapiens, UniProt P35548 130-214, F161Y) (P35548 130-214 F161Y): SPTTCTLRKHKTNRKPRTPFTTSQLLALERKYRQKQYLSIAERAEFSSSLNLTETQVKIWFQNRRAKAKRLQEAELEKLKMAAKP
# Chain of NKX3-2 (Homo sapiens, UniProt P78367 192-278, P234S) (P78367 192-278 P234S): as the sequence (P78367 192-278) above, with P43S counted along it
# Chain of HOXD13 (Homo sapiens, UniProt P35453 263-343) (P35453 263-343): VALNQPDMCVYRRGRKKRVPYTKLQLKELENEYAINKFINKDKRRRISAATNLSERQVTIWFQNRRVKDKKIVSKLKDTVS
# Chain of HOXA4 (Q00056 201-287 R217L): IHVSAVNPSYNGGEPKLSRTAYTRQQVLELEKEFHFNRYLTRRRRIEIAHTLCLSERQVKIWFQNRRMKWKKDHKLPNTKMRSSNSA
sequence,measurement,setting,value
GGATATTA,binding signal,HOXA2 [1],"10.4 upbm affinity estimate (log intensity, higher = more binding, comparable within an allelic series)"
same,binding signal,HOXA2 [2],"12 upbm affinity estimate (log intensity, higher = more binding, comparable within an allelic series)"
same,binding signal,HOXA2 [3],"10.8 upbm affinity estimate (log intensity, higher = more binding, comparable within an allelic series)"
same,binding signal,HOXA2 [4],"10.6 upbm affinity estimate (log intensity, higher = more binding, comparable within an allelic series)"
CTGGGGCC,binding signal,HOXA2 [1],"7.14 upbm affinity estimate (log intensity, higher = more binding, comparable within an allelic series)"
same,binding signal,HOXA2 [2],"10.1 upbm affinity estimate (log intensity, higher = more binding, comparable within an allelic series)"
same,binding signal,HOXA2 [3],"10.3 upbm affinity estimate (log intensity, higher = more binding, comparable within an allelic series)"
same,binding signal,HOXA2 [4],"7.16 upbm affinity estimate (log intensity, higher = more binding, comparable within an allelic series)"
CCCCCTCC,binding signal,HOXA2 [1],"6.95 upbm affinity estimate (log intensity, higher = more binding, comparable within an allelic series)"
same,binding signal,HOXA2 [2],"9.98 upbm affinity estimate (log intensity, higher = more binding, comparable within an allelic series)"
same,binding signal,HOXA2 [3],"10.1 upbm affinity estimate (log intensity, higher = more binding, comparable within an allelic series)"
same,binding signal,HOXA2 [4],"6.89 upbm affinity estimate (log intensity, higher = more binding, comparable within an allelic series)"
AGAGCCCC,binding signal,HOXA2 [1],"7.28 upbm affinity estimate (log intensity, higher = more binding, comparable within an allelic series)"
same,binding signal,HOXA2 [2],"10.2 upbm affinity estimate (log intensity, higher = more binding, comparable within an allelic series)"
same,binding signal,HOXA2 [3],"10.3 upbm affinity estimate (log intensity, higher = more binding, comparable within an allelic series)"
same,binding signal,HOXA2 [4],"7.25 upbm affinity estimate (log intensity, higher = more binding, comparable within an allelic series)"
GAGCCCGC,binding signal,HOXA2 [1],"7.09 upbm affinity estimate (log intensity, higher = more binding, comparable within an allelic series)"
same,binding signal,HOXA2 [2],"10.2 upbm affinity estimate (log intensity, higher = more binding, comparable within an allelic series)"
same,binding signal,HOXA2 [3],"10.4 upbm affinity estimate (log intensity, higher = more binding, comparable within an allelic series)"
same,binding signal,HOXA2 [4],"7.5 upbm affinity estimate (log intensity, higher = more binding, comparable within an allelic series)"
CGATTACA,binding signal,HOXA2 [1],"10.3 upbm affinity estimate (log intensity, higher = more binding, comparable within an allelic series)"
same,binding signal,HOXA2 [2],"12 upbm affinity estimate (log intensity, higher = more binding, comparable within an allelic series)"
same,binding signal,HOXA2 [3],"10.7 upbm affinity estimate (log intensity, higher = more binding, comparable within an allelic series)"
same,binding signal,HOXA2 [4],"9.9 upbm affinity estimate (log intensity, higher = more binding, comparable within an allelic series)"
TCATTAGA,binding signal,HOXA2 [1],"12.1 upbm affinity estimate (log intensity, higher = more binding, comparable within an allelic series)"
same,binding signal,HOXA2 [2],"13 upbm affinity estimate (log intensity, higher = more binding, comparable within an allelic series)"
same,binding signal,VAX1 [5],"12.8 upbm affinity estimate (log intensity, higher = more binding, comparable within an allelic series)"
same,binding signal,VAX1 [6],"12.5 upbm affinity estimate (log intensity, higher = more binding, comparable within an allelic series)"
same,binding signal,HOXA2 [3],"10.6 upbm affinity estimate (log intensity, higher = more binding, comparable within an allelic series)"
same,binding signal,HOXA2 [4],"12.1 upbm affinity estimate (log intensity, higher = more binding, comparable within an allelic series)"
same,binding signal,VAX1 [7],"12.5 upbm affinity estimate (log intensity, higher = more binding, comparable within an allelic series)"
CAGTTAAG,binding signal,HOXA2 [1],"9.01 upbm affinity estimate (log intensity, higher = more binding, comparable within an allelic series)"
same,binding signal,HOXA2 [2],"11.5 upbm affinity estimate (log intensity, higher = more binding, comparable within an allelic series)"
same,binding signal,HOXA2 [4],"8.89 upbm affinity estimate (log intensity, higher = more binding, comparable within an allelic series)"
ACCTCGCC,binding signal,HOXA2 [1],"7.06 upbm affinity estimate (log intensity, higher = more binding, comparable within an allelic series)"
same,binding signal,HOXA2 [2],"10.2 upbm affinity estimate (log intensity, higher = more binding, comparable within an allelic series)"
same,binding signal,HOXA2 [3],"10.4 upbm affinity estimate (log intensity, higher = more binding, comparable within an allelic series)"
same,binding signal,HOXA2 [4],"6.93 upbm affinity estimate (log intensity, higher = more binding, comparable within an allelic series)"
CCTGCCAC,binding signal,HOXA2 [1],"7.29 upbm affinity estimate (log intensity, higher = more binding, comparable within an allelic series)"
same,binding signal,HOXA2 [2],"10.3 upbm affinity estimate (log intensity, higher = more binding, comparable within an allelic series)"
same,binding signal,HOXA2 [3],"10.6 upbm affinity estimate (log intensity, higher = more binding, comparable within an allelic series)"
same,binding signal,HOXA2 [4],"7.12 upbm affinity estimate (log intensity, higher = more binding, comparable within an allelic series)"
CATTATGG,binding signal,HOXA2 [1],"10.5 upbm affinity estimate (log intensity, higher = more binding, comparable within an allelic series)"
same,binding signal,HOXA2 [2],"12.3 upbm affinity estimate (log intensity, higher = more binding, comparable within an allelic series)"
same,binding signal,HOXA2 [3],"10.7 upbm affinity estimate (log intensity, higher = more binding, comparable within an allelic series)"
same,binding signal,HOXA2 [4],"10.9 upbm affinity estimate (log intensity, higher = more binding, comparable within an allelic series)"
GCTCATTA,binding signal,HOXA2 [1],"12.7 upbm affinity estimate (log intensity, higher = more binding, comparable within an allelic series)"
same,binding signal,HOXA2 [2],"13.2 upbm affinity estimate (log intensity, higher = more binding, comparable within an allelic series)"
same,binding signal,VAX1 [5],"13.1 upbm affinity estimate (log intensity, higher = more binding, comparable within an allelic series)"
same,binding signal,VAX1 [6],"12.8 upbm affinity estimate (log intensity, higher = more binding, comparable within an allelic series)"
same,binding signal,HOXA2 [3],"10.5 upbm affinity estimate (log intensity, higher = more binding, comparable within an allelic series)"
same,binding signal,HOXA2 [4],"12.5 upbm affinity estimate (log intensity, higher = more binding, comparable within an allelic series)"
same,binding signal,VAX1 [7],"12.7 upbm affinity estimate (log intensity, higher = more binding, comparable within an allelic series)"
AACCGGGC,binding signal,HOXA2 [1],"7.08 upbm affinity estimate (log intensity, higher = more binding, comparable within an allelic series)"
same,binding signal,HOXA2 [2],"10.3 upbm affinity estimate (log intensity, higher = more binding, comparable within an allelic series)"
same,binding signal,HOXA2 [3],"10.3 upbm affinity estimate (log intensity, higher = more binding, comparable within an allelic series)"
same,binding signal,NKX3-2 [8],"10.4 upbm affinity estimate (log intensity, higher = more binding, comparable within an allelic series)"
same,binding signal,HOXA2 [4],"7.35 upbm affinity estimate (log intensity, higher = more binding, comparable within an allelic series)"
same,binding signal,NKX3-2 [9],"10.4 upbm affinity estimate (log intensity, higher = more binding, comparable within an allelic series)"
AATCAGCT,binding signal,HOXA2 [1],"10.1 upbm affinity estimate (log intensity, higher = more binding, comparable within an allelic series)"
same,binding signal,HOXA2 [2],"11.9 upbm affinity estimate (log intensity, higher = more binding, comparable within an allelic series)"
same,binding signal,HOXA2 [3],"10.7 upbm affinity estimate (log intensity, higher = more binding, comparable within an allelic series)"
same,binding signal,HOXA2 [4],"9.77 upbm affinity estimate (log intensity, higher = more binding, comparable within an allelic series)"
CTACATTA,binding signal,HOXA2 [1],"10.6 upbm affinity estimate (log intensity, higher = more binding, comparable within an allelic series)"
same,binding signal,HOXA2 [2],"12.2 upbm affinity estimate (log intensity, higher = more binding, comparable within an allelic series)"
same,binding signal,HOXA2 [3],"10.8 upbm affinity estimate (log intensity, higher = more binding, comparable within an allelic series)"
same,binding signal,HOXA2 [4],"10.8 upbm affinity estimate (log intensity, higher = more binding, comparable within an allelic series)"
AAAAATTG,binding signal,HOXA2 [1],"8.96 upbm affinity estimate (log intensity, higher = more binding, comparable within an allelic series)"
same,binding signal,HOXA2 [4],"8.94 upbm affinity estimate (log intensity, higher = more binding, comparable within an allelic series)"
AAATACCC,binding signal,HOXA2 [1],"9.06 upbm affinity estimate (log intensity, higher = more binding, comparable within an allelic series)"
same,binding signal,HOXA2 [4],"8.99 upbm affinity estimate (log intensity, higher = more binding, comparable within an allelic series)"
CATTTTAC,binding signal,HOXA2 [1],"8.88 upbm affinity estimate (log intensity, higher = more binding, comparable within an allelic series)"
same,binding signal,HOXA2 [4],"8.85 upbm affinity estimate (log intensity, higher = more binding, comparable within an allelic series)"
ACTCGTAA,binding signal,HOXA2 [1],"9.32 upbm affinity estimate (log intensity, higher = more binding, comparable within an allelic series)"
same,binding signal,HOXA2 [4],"9.32 upbm affinity estimate (log intensity, higher = more binding, comparable within an allelic series)"
TAATAGTA,binding signal,HOXB9 [10],"10.9 upbm affinity estimate (log intensity, higher = more binding, comparable within an allelic series)"
same,binding signal,MSX2 [11],"11.7 upbm affinity estimate (log intensity, higher = more binding, comparable within an allelic series)"
same,binding signal,HOXB9 [12],"10.8 upbm affinity estimate (log intensity, higher = more binding, comparable within an allelic series)"
same,binding signal,MSX2 [13],"11.5 upbm affinity estimate (log intensity, higher = more binding, comparable within an allelic series)"
CCTATCAG,binding signal,HOXA2 [1],"8.81 upbm affinity estimate (log intensity, higher = more binding, comparable within an allelic series)"
same,binding signal,HOXA2 [4],"8.67 upbm affinity estimate (log intensity, higher = more binding, comparable within an allelic series)"
ATCATCTG,binding signal,HOXA2 [1],"9.25 upbm affinity estimate (log intensity, higher = more binding, comparable within an allelic series)"
same,binding signal,HOXA2 [3],"10.7 upbm affinity estimate (log intensity, higher = more binding, comparable within an allelic series)"
same,binding signal,HOXA2 [4],"9.72 upbm affinity estimate (log intensity, higher = more binding, comparable within an allelic series)"
ATATCTTC,binding signal,HOXB9 [10],"10 upbm affinity estimate (log intensity, higher = more binding, comparable within an allelic series)"
same,binding signal,HOXB9 [12],"9.91 upbm affinity estimate (log intensity, higher = more binding, comparable within an allelic series)"
ACATTAGC,binding signal,HOXA4,"10.8 upbm affinity estimate (log intensity, higher = more binding, comparable within an allelic series)"
CCTATTTA,binding signal,HOXB9 [10],"10.4 upbm affinity estimate (log intensity, higher = more binding, comparable within an allelic series)"
same,binding signal,NKX2-6 [14],"11.2 upbm affinity estimate (log intensity, higher = more binding, comparable within an allelic series)"
same,binding signal,HOXB9 [12],"10.2 upbm affinity estimate (log intensity, higher = more binding, comparable within an allelic series)"
same,binding signal,NKX2-6 [15],"9.86 upbm affinity estimate (log intensity, higher = more binding, comparable within an allelic series)"
TGTGTAAA,binding signal,HOXB9 [10],"9.82 upbm affinity estimate (log intensity, higher = more binding, comparable within an allelic series)"
same,binding signal,HOXD13 [16],"11.1 upbm affinity estimate (log intensity, higher = more binding, comparable within an allelic series)"
same,binding signal,HOXD13 [17],"11 upbm affinity estimate (log intensity, higher = more binding, comparable within an allelic series)"
AGGTTGAT,binding signal,HOXA2 [1],"8.92 upbm affinity estimate (log intensity, higher = more binding, comparable within an allelic series)"
same,binding signal,HOXA2 [4],"9.03 upbm affinity estimate (log intensity, higher = more binding, comparable within an allelic series)"
AGATAGAT,binding signal,HOXA2 [1],"8.87 upbm affinity estimate (log intensity, higher = more binding, comparable within an allelic series)"
same,binding signal,HOXA2 [4],"8.71 upbm affinity estimate (log intensity, higher = more binding, comparable within an allelic series)"
